# In PubChem BioAssay (Tox21):
# Several values for one entry are separate records, joined by “and”; a condition that tells them apart may be missing. Equal values may be shown once. Records with an inconclusive call do not appear. Activity calls are given as the source filed them. Calls come from the whole dose curve; as a rule, active = well fitted inhibition curve with a large enough effect in the repeat runs; inconclusive = weak or mixed curves; inactive = no such curve, though single readings can be large or run the other way.
# Test: qHTS assay to identify small molecule antagonists of the thyroid receptor (TR) signaling pathway (AID 743065); note: nearly all actives have a fitted effect of over 55% in size
# Details: GH3.TRE-Luc, T3-stimulated luciferase inhibition, 23.5 h; series mostly up to 70.3 µM; activity, negative = inhibition: at the top concentration
# Source text: U.S. Tox21 Program National Center for Advancing Translational Sciences [NCATS] NIH Chemical Genomics Center [NCGC] U.S. Environmental Protection Agency [EPA] National Institutes of Environmental Health Sciences [NIEHS] National Toxicology Program [NTP] U.S. Food and Drug Administration [FDA] Tox21 Assay Overview: Thyroid receptor (TR), a nuclear hormone receptor, plays an important role in development, proliferation, differentiation, metabolism, brain function, and cardiovascular system. […] To profile the Tox21 10K compound library in TR signaling, a cell-based GH3-TRE-Luc assay (GH3.TRE-Luc cell line, developed by the laboratory of Dr. Albertinka J. Murk, Wageningen University) was used to measure the inhibition of TR. GH3 (rat pituitary tumor) cells stably expressing a TR activity sensor consisting of two TR response elements and a luciferase reporter gene.
# Tox21 Assay Protocol Summary: GH3.TRE-Luc cells were dispensed at 1500 cells/4 uL/well into 1536-well white solid bottom plates using a Multidrop Combi dispenser (Thermo Fisher Scientific Inc., Waltham, MA). After the assay plates were incubated at 37 C for 4 hours, 23 nL of library compound or DMSO controls was transferred to the assay plates by a pintool station (Kalypsys, San Diego, CA), followed by addition of 1 ul of T3 (1 nM, final concentration in the wells) to stimulate TR transactivation. The assay plates were incubated at 37 C for 23.5 h, and then 1 uL of CellTiter-Fluor reagent (Promega, Madision, WI) of measuring cytotoxicity was added to each well using a Bioraptr Flying Reagent Dispenser (FRD) workstation (Beckman Coulter, Indianapolis, IN, USA). The plates were incubated at 37 C and 5% CO2 for additional 30 min, and fluorescence intensity was measured by a ViewLux plate reader (PerkinElmer, Shelton, CT). For measuring luciferase reporter gene activity, 4 uL of ONE-Glo Luciferase Assay reagent (Promega) was added to each well using a Bioraptr FRD (Beckman Coulter), followed by 30 min incubation at room temperature. The luminescence intensity of plates was recorded by a ViewLux plate reader (PerkinElmer, Shelton, CT).
# % is set by controls: 0 for no effect and ±100 for the full control effect; potency is the fitted concentration of half-maximal effect.
Compound,"activity, negative = inhibition",Potency
CC/C=C\CCOC(=O)CCCCC,18.3% (inactive),–
CC[C@H]1CC[C@H](NCc2cc3c(cc2OC)[C@H]2C[C@H]2C(=O)N3C)[C@H](c2ccccc2)N1,–,19.3 µM (active)
CC(C)(CO)[C@@H](O)C(=O)NCCC(=O)O,–,inactive
CCN(CC)CCOc1ccc(Cc2ccccc2)cc1,–,10.6 µM (active)
Nc1ccc2ccccc2c1S(=O)(=O)O,11.8% [at 95 µM] (inactive),–
O=C1Nc2ccc([N+](=O)[O-])cc2C1=O,30.3% (inactive),–
NCCCN1CCN(CCCN)CC1,0.0203% (inactive),–
COC(=O)N[C@H](C(=O)N[C@@H](Cc1ccccc1)[C@@H](O)CN(Cc1ccc(-c2ccccn2)cc1)NC(=O)[C@@H](NC(=O)OC)C(C)(C)C)C(C)(C)C,–,26.6 µM (active)
CCN(CC)C(=O)N(CC)CC,2.36% (inactive),–
COC(=O)c1ccc(OC)cc1,7.81% (inactive),–
CC(C)S,-3.69% [at 95 µM] (inactive),–
CCN(O)CC,-3.53% (inactive),–
CCCCCCCCOC(=O)CCCCCCCCC(=O)OCCCCCCCC,5.6% (inactive),–
Cc1cccc(C)c1NC(=O)CN1CCCCCC1,7.39% (inactive),–
CCCCCCCCCC/C=C/C#N,0.0033% (inactive),–
C[C@@H](N)C(=O)O,19.8% (inactive),–
CN(C)C(=O)NC1(c2ccccc2)CCN(CCC[C@]2(c3ccc(Cl)c(Cl)c3)CCCN(C(=O)c3ccccc3)C2)CC1,–,11.6 µM (active)
COc1ccc(S(=O)(=O)Nc2nnc(CC(C)C)s2)cc1,–,inactive
CCCNC(C)C(=O)Nc1c(C)csc1C(=O)OC (stereo not given),1.23% [at 32.5 µM] (inactive),–
O=CCCc1ccccc1,13.2% (inactive),–

Compound,"activity, negative = inhibition",Potency
O=S(=O)(O)C(F)(F)F,8.01% (inactive),–
CCCCC(CC)COC(=O)COc1cc(Cl)c(Cl)cc1Cl (stereo not given),-0.0544% (inactive),–
Cc1ccc(C=O)s1,0.132% (inactive),–
CCCCNCCCC,-0.454% (inactive),–
CCc1cc(Cl)c(OC)c(C(=O)NC[C@@H]2CCCN2CC)c1O,–,23.7 µM (active) and 11.4 µM (active) and 11.9 µM (active)
CC1(O)CSC(C)(O)CS1 (stereo not given),-3.49% (inactive),–
C[C@]12C(=O)OC(=O)[C@H]1[C@H]1C=C[C@@H]2C1,-3% [at 95 µM] (inactive),–
CN1CCN(c2c(F)cc3c(=O)c(C(=O)O)cn4c3c2SCC4)CC1,0.0119% (inactive),–
C1CSCCS1,1.19% (inactive),–
CCCC1CCC(=O)O1 (stereo not given),2.27% (inactive),–
COc1cc(C)ccc1C(C)C,3.98% (inactive),–
CCC1(C)NC(=O)NC1=O (stereo not given),-1.88% (inactive),–
ICCc1ccccc1,13.3% (inactive),–
O=c1[nH]cnc2c1ncn2[C@@H]1O[C@H](CO)[C@@H](O)[C@H]1O,8.34% (inactive),–
CC1=C(O)C(=O)OC1C (stereo not given),7.47% (inactive),–
CC(C)O,–,inactive
Cc1c(-c2ccccc2)oc2c(C(=O)OCCN3CCCCC3)cccc2c1=O,0.802% [at 32.5 µM] (inactive),–
C=CCCC=C,-4.92% [at 95 µM] (inactive),–
Cc1c(C(=O)NCCO)[n+](=O)c2ccccc2n1[O-],1.88% (inactive),–
COC(C)CCO (stereo not given),6.62% (inactive),–
